# In the library only some 6.7% were active in any assay of this set; here they are far more common.
# C diff growth – C. difficile growth inhibition | Clostridium difficile clinical isolate growth, OD600, 24 h; stronger effect = lower value | 86,000 compounds, 0.25% hits | growth activity, negative = inhibition, % at 16 µg/mL (by protocol);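 active = mean growth activity at or below -80% and every replicate also at or below -80%; inconclusive = mean at or below -80% but some replicate above -80%; inactive = mean growth activity above -80%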;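 also: 0% = DMSO wells and -100% = levofloxacin 16 µg/mL wells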
# Pf Dd2 inh – blocks growth of Plasmodium falciparum Dd2 parasites | 94,000 compounds, 2.3% hits | activity change, % at 10 µM | P. falciparum Dd2 growth, SYBR Green, 72 h; stronger effect = lower value; in the data active = activity change below about -80%; inconclusive = no clear call, values can overlap the other calls
# T cruzi growth – inhibitors of T. cruzi proliferation | T. cruzi beta-gal in NIH3T3, GalScreen luminescence, 90 h | inhibition, % at 8.34 µM | 77,000 compounds, 5.9% hits | AID 624255;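 active = mean inhibition above about 93%, with at least 55% of replicates each passing it, limit read from the data, passing the limit was not always enough; inconclusive = only one of those two conditions holds; inactive = neither condition holds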
# * = called active by the depositor; ? = inconclusive; . = not tested or not shown; ! = not confirmed by another sample.
SMILES,C diff growth,Pf Dd2 inh,T cruzi growth
COc1ccc(NC(=O)N(C)C[C@H]2Oc3ncc(-c4cccnc4)cc3C(=O)N([C@H](C)CO)C[C@@H]2C)cc1,-7,-83*,-51
COc1ccc(C#Cc2ccc([C@@H]3[C@H]4CN(Cc5ccccc5F)CCCCN4[C@H]3CO)cc2)cc1,-94*,-51,54
CO[C@H]1CN(C)C(=O)c2ccc(NC(=O)Nc3ccc(Cl)c(Cl)c3)cc2OC[C@H](C)NC[C@H]1C,-97*,.,38
C[C@H]1CN([C@@H](C)CO)C(=O)c2cc(NS(=O)(=O)c3ccccc3)ccc2O[C@H]1CN(C)C(=O)Nc1ccc(C(F)(F)F)cc1,.,19,0
COCC(=O)N(C)C[C@@H]1Oc2cc(C#Cc3ccccc3)ccc2S(=O)(=O)N([C@H](C)CO)C[C@@H]1C,-8,-82*,16
C[C@@H](O)C#Cc1ccc([C@H]2[C@@H](CO)N3CCCCN(C(=O)c4ccc5c(c4)OCO5)C[C@@H]23)cc1,-3,21,32
CCc1nc(N2[C@H](C#N)[C@H](c3ccccc3-c3ccccc3F)[C@@H]2CO)sc1C,1,-81*,.
C[C@@H]1CCCCO[C@H](CN(C)CC2CC2)[C@H](C)CN([C@H](C)CO)C(=O)c2cc(NC(=O)c3ccccc3)ccc2O1,-4,-81*,15
COc1ccc(NC(=O)Nc2cccc3c2O[C@H](CN(C)C(=O)Nc2ccccc2)[C@@H](C)CN([C@H](C)CO)C3=O)cc1,5,-4,-15
C[C@H](CO)N1C[C@H](C)[C@H](CN(C)Cc2ccccc2)Oc2c(NC(=O)CCCCCC(=O)Nc3ccccc3N)cccc2C1=O,17,-65,.
COc1ccc(-c2ccc3n(c2=O)C[C@@H]2[C@@H](CO)[C@H](C(=O)N(C)C)N(CC4CCCC4)[C@H]32)cc1,-4,.,-4
C[C@H](CO)N1C[C@H](C)[C@@H](CN(C)Cc2ccccc2)Oc2cc(C#CC(C)(C)O)ccc2S1(=O)=O,-5,-12,89
COc1ccc(-c2ccc3c(c2)[C@H]2[C@H](CCN2C(=O)Cc2ccncc2)[C@H](CO)N3)cc1,-4,-70,54
N#C[C@@H]1[C@H](c2ccc(-c3cccc(F)c3)cc2)[C@@H](CO)N1C(=O)NC1CCCC1,11,-87*,78
C[C@H](CO)N1C[C@H](C)[C@@H](CN(C)S(=O)(=O)c2ccc(Cl)cc2)OCCCC[C@H](C)Oc2ccc(NC(=O)CCCN(C)C)cc2C1=O,-2,-48,22
CC(C)CC#Cc1ccc2c(c1)O[C@H](CN(C)Cc1ccc(F)cc1)[C@@H](C)CN([C@@H](C)CO)S2(=O)=O,19,-62,101
C[C@H](CO)N1C[C@H](C)[C@H](CN(C)Cc2ccc(C(=O)Nc3ccccc3N)cc2)Oc2c(NC(=O)c3cnccn3)cccc2C1=O,5,-86*,.
O=C(Nc1cccc(F)c1)N1CCCCN2[C@H](C1)[C@@H](c1ccc(C#Cc3ccccc3)cc1)[C@@H]2CO,3,-10,78
C[C@@H]1CN([C@@H](C)CO)C(=O)c2cc(NC(=O)CCC(F)(F)F)ccc2O[C@@H](C)CCCCO[C@H]1CN(C)C(=O)Nc1cccc2ccccc12,-2,-85*,60
C[C@@H]1CN([C@H](C)CO)S(=O)(=O)c2ccc(C3=CCCC3)cc2O[C@@H]1CN(C)CC1CCCCC1,.,?,0
CO[C@H]1CN(C)C(=O)c2cc(NC(=O)C3CC3)ccc2OC[C@H](C)N(Cc2cc(F)ccc2F)C[C@H]1C,.,-88*,95
COc1ccccc1-c1ccc2c(c1)[C@@H]1[C@@H](CCN1C(=O)C1CCCCC1)[C@@H](CO)N2,0,-85*,-24
C[C@@H]1CN([C@@H](C)CO)C(=O)c2cc(-c3ccc(C#N)cc3)cnc2O[C@H]1CN(C)C(=O)CC1CC1,2,2,-19
CC(C)NC(=O)Nc1ccc2c(c1)CC(=O)N([C@@H](C)CO)C[C@H](C)[C@@H](CN(C)C)O2,4,-9,11
COc1cccc(CN2C[C@@H]3N[C@H](C2)C3c2ccc(-c3ccccc3F)cc2)c1 (stereo partly drawn),-94*,-56,.
SMILES,C diff growth,Pf Dd2 inh,T cruzi growth
Cc1noc(C)c1S(=O)(=O)N(C)C[C@@H]1OCCCC[C@@H](C)Oc2ccc(NS(=O)(=O)c3ccc(F)cc3)cc2C(=O)N([C@@H](C)CO)C[C@@H]1C,-1,-34,56
CCCN1C[C@H](C)[C@H](OC)CN(C)C(=O)c2ccc(NC(=O)c3cccc(F)c3)cc2OC[C@H]1C,.,-35,51
C[C@@H]1CN([C@H](C)CO)S(=O)(=O)c2ccc(C#Cc3ccncc3)cc2O[C@H]1CN(C)S(=O)(=O)c1ccc(F)cc1,4,-86*,107
COc1cccc(CN2CCCCN3[C@H](CO)[C@@H](c4ccc(C#Cc5cccnc5)cc4)[C@H]3C2)c1,-3,-86*,94
CCCN(C)C[C@@H]1Oc2cc(C#Cc3ccccc3)ccc2S(=O)(=O)N([C@H](C)CO)C[C@@H]1C,11,-78,44
C/C=C/c1ccc2c(c1)O[C@@H](CN(C)C(=O)c1ccc3c(c1)OCO3)[C@H](C)CN([C@H](C)CO)S2(=O)=O,1,-52,11
Cc1noc(C)c1NC(=O)N(C)C[C@@H]1Oc2ccc(NC(=O)CCC(F)(F)F)cc2CC(=O)N([C@H](C)CO)C[C@H]1C,-1,7,8
C[C@H](CO)N1C[C@H](C)[C@@H](CN(C)C(=O)c2ccncc2)Oc2ncc(C#CC3CCCC3)cc2C1=O,.,19,.
Cc1cc(C(=O)Nc2cccc3c2O[C@H](CN(C)Cc2ccc4c(c2)OCO4)[C@H](C)CN([C@@H](C)CO)C3=O)n(C)n1,1,4,-17
O=C(Nc1cccc(F)c1)N[C@H]1CC[C@H](CCn2cc(Cc3ccccc3)nn2)O[C@@H]1CO,4,19,2
CO[C@@H]1CN(C)C(=O)c2cc(NC(=O)c3nc4ccccc4s3)ccc2OC[C@H](C)N(Cc2cccnc2)C[C@H]1C,-24,-41,.
C[C@@H]1CN([C@@H](C)CO)C(=O)c2cc(NC(=O)Nc3cccc4ccccc34)ccc2O[C@@H]1CN(C)C(=O)Nc1ccc(C(F)(F)F)cc1,0,-37,70
C[C@H](CO)N1C[C@H](C)[C@@H](CN(C)C(=O)c2ccccc2)OCCCC[C@H](C)Oc2ccc(NC(=O)Cc3ccccc3)cc2C1=O,6,-38,.
C[C@H](NC(=O)C[C@H]1CC[C@H]2[C@@H](COC[C@@H](O)CN2C(=O)Nc2cccc(F)c2)O1)c1ccccc1,-4,-4,9
C[C@@H]1CN([C@H](C)CO)C(=O)c2cc(NC(=O)c3ccncc3)ccc2O[C@@H]1CN(C)S(=O)(=O)c1ccc(F)cc1,1,-2,27
Fc1cccc(-c2ccc(C3[C@@H]4CN(Cc5cccnc5)C[C@H]3N4)cc2)c1 (stereo partly drawn),-6,-90*!,.
C[C@@H]1CN([C@@H](C)CO)C(=O)c2cc(C#CCc3ccccc3)cnc2O[C@H]1CN(C)C(=O)C1CCC1,0,-69,86
O=C(Cc1ccccc1)N1CC(=O)N2[C@H](CO)[C@@H](c3ccc(-c4cccc(F)c4)cc3)[C@H]2C1,-1,-1,.
O=C(c1ccncc1)N1C[C@H]2[C@@H](c3ccccc31)[C@@H](CO)N2Cc1ccc(F)cc1,-4,18,26
